Data as given in PubChem BioAssay AID1224862 (National Center for Advancing Translational Sciences (NCATS), 2016).
Records with an inconclusive call do not appear. Entries that show only a call come without a potency. Calls of active or inactive are those of the source. Calls come from the whole dose curve; as a rule, active = well fitted cell-killing curve with a large enough effect; inconclusive = small, poorly fitted or top-dose-only effect, or effect the other way; inactive = flat fitted curve, though single readings scatter.

assay: Compound cytotoxicity measured by an ATP content assay as a counter-screen for lead compounds in human astrocytoma cell line (SNB-19); details: SNB-19 astrocytoma viability, ATP luminescence; series mostly up to 46.1 µM
Procedure: National Center for Advancing Translational Sciences [NCATS] Johns Hopkins University School of Medicine Florida State University Assay Overview: Many compounds can cause cytotoxicity at high compound concentrations. […] The compound cytotoxicity may also cause side effects or toxicity in human. Thus, the compound cytotoxicity needs to be measured in each cell type and each compound incubation time - same as these in the compound screening assay. The compound cytotoxicity can be measured by cell viability assays such as the ATP content assay. We use an ATP content assay kit for cell viability measurement. It measures ATP content (level) in human astrocytoma cell line (SNB-19) using a luminescence readout that is proportional to viable cell numbers. Decrease in the luminescence signal after the compound treatment indicates reduced cell viability and cell death caused by compound treatment.
Assay Protocol Summary: The medium for SNB-19 cells is composed of RPMI 1640 (ATCC, Cat.# 30-2001), 10% fetal bovine serum (FBS) (GE healthcare Life Sciences, Cat.# SH30071.03), and 1% Pen/Strep (Gibco, Cat.# 15140-122). The ATP content assay kit (PerkinElmer, Cat.# 6016731) was used to determine cell viability. The reagent was reconstituted and prepared as described by the manufacturer. Cells were seeded in 384- or 1536-well assay plates and cultured at 37 C with 5% CO2 for 16 to 20 hours. The typical cell seeding density in the 1536-well plate assay is 250 cells/well in 3ul medium for SNB-19 cells in tissue culture treated plates. Compounds were added to cells and incubated for a specific time such as 6, 24, or 72 hours before addition of the reagent mixture of the ATP content assay kit at 1:1 ratio. After incubation at room temperature for 10 minutes, the luminescence intensity in assay plates was measured using a ViewLux plate reader (PerkinElmer). […] The percentage inhibitions of the decreased cell viability by small molecules were then calculated that indicate compound cytotoxicity.

Row | Compound | Potency
1 | COP(=S)(OC)SCN1C(=O)c2ccccc2C1=O | inactive
2 | O=C1CCC[C@@H]2[C@H]3CCCN4CCC[C@@H](CN12)[C@@H]34 | inactive
3 | Oc1ccc([C@H]2CNCc3c2ccc(O)c3O)cc1O | inactive
4 | COc1cccc2c1C(=O)c1c(O)c3c(c(O)c1C2=O)C[C@@](O)(C(=O)CO)CC3OC1CC(N2CCOC(OC)C2)C(O)C(C)O1 (some centres undefined) | inactive
5 | CC[n+]1c(-c2ccccc2)c2cc(N)ccc2c2ccc(N)cc21 | inactive
6 | CN1CC[C@@]2(C)c3cc(OC(=O)Nc4ccccc4)ccc3N(C)[C@@H]12 | inactive
7 | CC(C)[N+](C)(CCC(C(N)=O)(c1ccccc1)c1ccccc1)C(C)C | inactive
8 | CC(O)CN1CCN(CC(=O)[O-])CCN(CC(=O)[O-])CCN(CC(=O)[O-])CC1.[Gd+3] (centres undefined) | inactive
9 | Cc1ccc([N+](=O)[O-])[c]2c1[O][Hg]2 | 5.48 µM (active)
10 | O=C1C=CC[C@@H]2[C@H]3CCCN4CCC[C@@H](CN12)[C@@H]34 | inactive
11 | O=S(=O)(CC1CS1)c1ccc(Oc2ccccc2)cc1 (centres undefined) | inactive
12 | CC(C)[C@H]1C(=O)N[C@H](CO)Cc2c[nH]c3cccc(c23)N1C | inactive
13 | CC(C)N[C@@H]1CCn2c(=O)[nH]c3cccc(c32)[C@@H]1O | inactive
14 | S=C(SSC(=S)N1CCCCC1)N1CCCCC1 | inactive
